Results published in PubChem BioAssay AID1053185 (Broad Institute, 2014).
Measured potencies and affinities stand elsewhere. Active and inactive are the calls of the source.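 How the source made its calls: active means cell killing with fitted half-maximal concentration at most twice the top valid dose; inconclusive means flat partial loss of 30 to 70%, or poor fit; inactive means the rest.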

Assay: HEK293 cell viability loss – cherry-picked samples, cytotoxicity control, dose response (AID 1053185)
Details: HEK293T viability, ATP luminescence, 72 h; series mostly up to 26 µM; activity change, negative = cytotoxicity: at the top concentration

| Compound | activity change, negative = cytotoxicity |
| --- | --- |
| COc1cc(CN2C[C@@H]3N[C@H](C2)C3c2ccc(-c3ccc(C#N)cc3)cc2)cc(OC)c1 (some centres undefined) | -1.68% (inactive) |
| COc1ccc2c3c(n(C)c2c1)[C@@H](CO)N(CC1CC1)CC31CN(C(=O)c2ccc3c(c2)OCO3)C1 | -7.78% (inactive) |
| C/C=C/c1ccc([C@H]2[C@@H](CO)N3C(=O)CN(Cc4ccc(F)cc4)C[C@@H]23)cc1 | -5.85% (inactive) |
| CO[C@@H](CN(C)Cc1cc(F)ccc1F)[C@@H](C)CN(C(=O)Nc1ccc(C(F)(F)F)cc1)[C@H](C)CO | -11.8% (inactive) |
| CN(C)C(=O)c1cccc(-c2ccc(C3[C@@H]4CN(Cc5ccccc5F)C[C@H]3N4)cc2)c1 (some centres undefined) | -7.48% [at 23.5 µM] (inactive) |
| O=S(=O)(c1ccc(F)cc1)N1C[C@@H]2N[C@H](C1)C2c1ccc(/C=C/c2ccccc2)cc1 (some centres undefined) | -2.66% (inactive) |
| C[C@@H]1CN([C@@H](C)CO)C(=O)Cc2cc(NC(=O)C3CCCCC3)ccc2O[C@@H]1CN(C)Cc1ccc(Cl)c(Cl)c1 | -9.84% (inactive) |
| CNC[C@@H]1Oc2cc(C#Cc3ccccc3OC)ccc2S(=O)(=O)N([C@H](C)CO)C[C@H]1C | -0.997% (inactive) |
| COc1cccc(-c2cccc(-c3nc(C(=O)Nc4ccc(-c5ccccc5)cc4)cc4c3[C@@H](CCO)N(S(=O)C(C)(C)C)C4)c2)c1 (some centres undefined) | -5.79% (inactive) |
